LGR2 inh: inhibitors of bursicon-induced Drosophila LGR2 receptor cAMP signaling | AID 720647 | hit rate 0.35% among 380,000 | HEK293 LGR2, CRE-luciferase, bursicon-stimulated, 4 h | inhibition, % at 9.99 µM;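 active = drop in luminescence signal, shown as inhibition above about 50% in the replicate tests, limit read from the data, passing the limit was not always enough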;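 also: agonist challenge used bursicon conditioned medium at about half maximal strength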
EWS-Fli block: EWS/Fli transcriptional activity inhibition | hit rate 0.67% among 350,000 | AID 651661 | A673 NR0B1-luciferase reporter, viability-normalised | inhibition, % at 12.6 µM;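 active = mean inhibition of at least 50% after viability correction, with every replicate also passing that limit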;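 also: firefly luciferase signal divided by Alamar Blue viability fluorescence both relative to DMSO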
TWEAK-Fn14 inh: TWEAK-Fn14 signaling inhibition; AID 1159606; TWEAK-stimulated Fn14 reporter cells, luciferase luminescence, 8 h; hit rate 2% among 360,000; inhibition, % at 10 µM; in the data active = inhibition above about 50%
LMP1 NFkB inh: Epstein-Barr LMP1 NF-kappaB reporter inhibition. LMP1-induced NF-kappaB luciferase reporter cells, luminescence. inhibition, % at 12.5 µM. hit rate 0.69% among 350,000; in the data active = inhibition above about 41%
TROY signal inh: TROY signaling inhibition; hit rate 0.98% among 360,000; Q293 LMP1-TROYcd NF-kB luciferase reporter, 4 h; inhibition, % at 10 µM;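 active = compounds whose plate-normalised and pattern-corrected inhibition of the luciferase reporter signal at the single screening dose is 50% or more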
Each line names hits and unclear results; the compound was inactive in the other large screens; ! = not confirmed by another sample. Compounds with a hit are over-represented: about 2.5% of the library has one in this group of screens.

C[C@H]1CN([C@@H](C)CO)C(=O)c2ccccc2-c2ccccc2CO[C@@H]1CN(C)C(=O)Nc1cccc(C(F)(F)F)c1	none (no result: TWEAK-Fn14 inh, LMP1 NFkB inh, TROY signal inh)
CC(C)C(=O)N1CCN(c2ccc(NC(=O)c3ccc([N+](=O)[O-])o3)cc2)CC1	none
CC(=O)Oc1ccc(C(=O)Cc2ccc3ccccc3n2)c(O)c1C	EWS-Fli block 55.4
CC(C)C(=O)NC(c1ccc(Cl)cc1Cl)c1ccc2cccnc2c1O (configuration not stated)	TWEAK-Fn14 inh 103, LMP1 NFkB inh inconclusive
Cc1ccccc1CC(=O)NCc1cccnc1	LMP1 NFkB inh 67
COC(=O)c1cccc(NC(=O)Nc2ccc(Cl)c(Cl)c2)c1	TWEAK-Fn14 inh 60
Cc1sc2ncnc(N3CCC(C(=O)Nc4ccc(Br)cc4Br)CC3)c2c1C	TROY signal inh 56.0
CC(C)Cc1nc2oc3c(Cl)ncnc3c2c2c1CCCC2	TROY signal inh 73.2
CCOc1cc(/C=N/N=C/c2ccc(O)c(OCC)c2)ccc1O	none
COc1ccccc1C(=O)/C=C/c1ccc(N2CCCCC2)c([N+](=O)[O-])c1	TWEAK-Fn14 inh 55
Cc1ccc(C(=O)Nc2cccc(C(F)(F)F)c2)cc1Nc1ncnc2nc[nH]c12	LMP1 NFkB inh 44
CO[C@@H]1CN(C)C(=O)c2cc(NC(C)=O)ccc2OC[C@@H](C)NC[C@@H]1C	none (no result: TWEAK-Fn14 inh, LMP1 NFkB inh, TROY signal inh)
COCCN1CCn2c(nc3cc([N+](=O)[O-])ccc32)C1	TWEAK-Fn14 inh 94, TROY signal inh 89
Cc1cccc(C(=O)N[C@H](C(=O)Nc2nc3ccccc3[nH]2)C(C)C)c1	EWS-Fli block 56
Cc1cc(SCC(=O)Nc2ccc(O)cc2)n2ncc(-c3ccccc3)c2n1	none
CCc1ccc2oc(-c3cccc(N)c3)nc2c1	TWEAK-Fn14 inh 75.0 (no result: LGR2 inh, EWS-Fli block)
CC(=O)N[C@@H]1CC[C@@H](CC(=O)NCC2CCCCC2)O[C@H]1CO	none (no result: TWEAK-Fn14 inh, LMP1 NFkB inh, TROY signal inh)
COc1ccc(CN(C)C[C@H]2OCCCC[C@H](C)Oc3ccc(NC(=O)Nc4ccccc4)cc3C(=O)N([C@H](C)CO)C[C@H]2C)cc1	EWS-Fli block 65 (no result: TWEAK-Fn14 inh, LMP1 NFkB inh, TROY signal inh)
Cc1ccccc1/C(=N\S(=O)(=O)c1ccc(Br)cc1)Nc1ccccc1	none
CCOC(=O)C1CCN(CC(=O)Nc2c(C(=O)OC)[nH]c3ccc(Cl)cc23)CC1	TWEAK-Fn14 inh 64.0 (no result: LGR2 inh, EWS-Fli block)
COc1ccc(NC(=O)c2nc(C)c(C3(C)CC(c4ccccc4)=NO3)s2)cc1 (configuration not stated)	EWS-Fli block 55
COc1cc(C(=O)Nc2cccc(C)n2)ccc1OCC(=O)N1CCOCC1	none
CCOc1ccc(C(=O)NCCn2cc(SCC(=O)Nc3cc(C)on3)c3ccccc32)cc1	TROY signal inh 56.2 (no result: LGR2 inh, EWS-Fli block)
CCCN(C)C[C@H]1Oc2cc(-c3cccc(OC)c3)ccc2S(=O)(=O)N([C@H](C)CO)C[C@H]1C	none (no result: TWEAK-Fn14 inh, LMP1 NFkB inh, TROY signal inh)
CCC1(C)Cc2ccccc2-c2nc(NCCO)n(-c3ccc(C)cc3)c(=O)c21 (configuration not stated)	TROY signal inh 54.2 (no result: LGR2 inh, EWS-Fli block)
O=C(C1CC1)N1C[C@@H]2N[C@H](C1)C2c1ccc(-c2ccccc2F)cc1 (some centres not stated)	LGR2 inh 88! (no result: TWEAK-Fn14 inh, LMP1 NFkB inh, TROY signal inh)
CC(=O)c1cccc(NC(=O)c2cccc3c(-c4cccc(C(N)=O)c4)coc23)c1	TWEAK-Fn14 inh 83, TROY signal inh 64 (no result: LMP1 NFkB inh)
COc1cccc(C(=O)Nc2nc3ccccc3[nH]2)c1	TWEAK-Fn14 inh 87, LMP1 NFkB inh inconclusive (no result: LGR2 inh, EWS-Fli block)
C[C@H](NC(=O)C[C@@H]1CC[C@H](NS(=O)(=O)c2cccc(F)c2)[C@@H](CO)O1)c1ccccc1	none (no result: EWS-Fli block, TWEAK-Fn14 inh, LMP1 NFkB inh, TROY signal inh)
Nc1ccc2oc(-c3cccc(Br)c3)nc2c1	none (no result: LGR2 inh, EWS-Fli block)
C[C@@H]1CN([C@H](C)CO)C(=O)c2cc(NC(=O)CCC(F)(F)F)ccc2O[C@@H](C)CCCCO[C@@H]1CN(C)Cc1ccc(C(=O)O)cc1	none (no result: TWEAK-Fn14 inh, LMP1 NFkB inh, TROY signal inh)
CC(C)(C)OC(=O)N1Cc2ccccc2C[C@H]1C(=O)NCC(=O)Nc1ccc2c(c1)OCCO2	TWEAK-Fn14 inh 96, LMP1 NFkB inh 44, TROY signal inh 82
COCC(=O)N(C)C[C@@H]1Oc2ncc(C3=CCCC3)cc2C(=O)N([C@H](C)CO)C[C@H]1C	none (no result: TWEAK-Fn14 inh, LMP1 NFkB inh, TROY signal inh)

From PubChem BioAssay
